Here are results for 6 compounds from PubChem BioAssay (Tox21).

Assay [1] can be described thus: qHTS assay for small molecule agonists of the p53 signaling pathway (AID 651631; calls by dose curve; also: nearly all actives have a fitted effect of over 15% in size; also: potency is read from the fitted curve at half-maximal effect). Summed up: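 p53RE-bla HCT-116 cells; compounds 16 h, 37 °C; LiveBLAzer B/G FRET substrate 2 h RT; fluorescence intensity read-out, qHTS format.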
A short description of assay [2]: qHTS assay for small molecules that induce genotoxicity in human embryonic kidney cells expressing luciferase-tagged ATAD5 (AID 651632). Also: nearly all actives have a fitted effect of over 15% in size. In outline: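 Concentration-response screen for ATAD5 upregulation in HEK293T luciferase reporter cells; 16 hr treatment at 37C, then luminescence after 30 min with Amplite at room temperature.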
The nature of assay [3]: qHTS assay for small molecule agonists of the p53 signaling pathway - cell viability (AID 651633; calls by dose curve; also: nearly all actives have a fitted effect of over 30% in size; also: potency is read from the fitted curve at half-maximal effect). In outline:
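p53RE-bla cells, seeded at 4,000 per well and rested 5 h at 37 C/5% CO2, received compounds in DMSO for 16 h at 37 C. CellTiter-Glo was then added, and luminescence was read after 30 min at room temperature to gauge cytotoxicity.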

Assay [4] in a line: qHTS assay for small molecule disruptors of the mitochondrial membrane potential - cell viability (AID 720634; calls by dose curve; also: nearly all actives have a fitted effect of over 20% in size; also: potency is read from the fitted curve at half-maximal effect). Summed up: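 In this qHTS format, HepG2 cells plated overnight were pinned with compound, incubated 1 hr, and assayed for ATP luminescence with CellTiter-Glo after m-MPI dye addition.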
Assay [5] is described as follows: qHTS assay for small molecule disruptors of the mitochondrial membrane potential (AID 720635). Also: potency is read from the fitted curve at half-maximal effect. Summed up:
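HepG2 cells (2,000/well) attached overnight at 37C, then took compound for 1 hr at 37C, 5% CO2. Mito-MPS dye was added for 30 min; fluorescence was read at 490/535 nm (monomers) and 540/590 nm (aggregates).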

Assay [6] in a line: qHTS assay to test for compound auto fluorescence at 590 nm (red) in HepG2 cells (AID 720674). Summed up: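 Intrinsic compound fluorescence in the red window (Ex/Em 540/590 nm) is measured in attached HepG2 cells exposed for 1 hr, DMSO vehicle as baseline, benchmarked to Rose Bengal sodium.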
Assay [7] in a line: qHTS assay to test for compound auto fluorescence at 535 nm (green) in HepG2 cells (AID 720675). Also: potency is read from the fitted curve at half-maximal effect.
Assay [8] can be described thus: qHTS assay to test for compound auto fluorescence at 460 nm (blue) in HEK293 cells (AID 720678). Also: potency is read from the fitted curve at half-maximal effect. Summed up:
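Blue-channel (Ex/Em 405/460 nm) intensity measured in HEK293 cultures after overnight compound exposure at 37C; signal expressed relative to triamterene. Cells plated 2,000 per well in 10% dialyzed FBS medium and allowed 4-5 hr to attach.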

Assay [9] in a line: qHTS assay to test for compound auto fluorescence at 590 nm (red) in HEK293 cells (AID 720679). Summed up: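 Red-channel autofluorescence (Ex/Em 540/590 nm; Rose Bengal sodium reference) was measured after overnight 37C, 5% CO2 exposure of attached HEK293 cells, 2,000 per well in medium with 10% dialyzed FBS.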
Assay [10] can be described thus: qHTS assay to test for compound auto fluorescence at 460 nm (blue) in HEK293 cell free culture (AID 720681). Also: potency is read from the fitted curve at half-maximal effect. In outline:
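Test compounds were pinned into cell-free culture medium (DMEM with 10% FBS) and fluorescence was read directly at Ex/Em 405/460 nm. Signals were expressed as fluorescence equivalents of triamterene, with DMSO vehicle as control.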

The nature of assay [11]: qHTS assay to test for compound auto fluorescence at 535 nm (green) in HEK293 cell free culture (AID 720682). Also: potency is read from the fitted curve at half-maximal effect. Summed up: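 Cell-free medium (DMEM, 10% FBS) receives compound or DMSO by pintool. Plate read directly at Ex 485/Em 535 nm. Signal converted to fluorescein equivalency.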
The nature of assay [12]: qHTS assay to test for compound auto fluorescence at 590 nm (red) in HepG2 cell free culture (AID 720684). Summed up: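 Ex 540 / Em 590 nm read of compound in cell-free MEM (10% FBS). Rose Bengal sodium reference.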
Assay [13] in a line: qHTS assay to test for compound auto fluorescence at 460 nm (blue) in HepG2 cell free culture (AID 720685). Also: potency is read from the fitted curve at half-maximal effect. Summed up:
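Cell-free plates of MEM plus 10% FBS received 23 nL compound or DMSO vehicle; blue-channel (405/460 nm) intensity scored against triamterene as reference fluorophore.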

The nature of assay [14]: qHTS assay to test for compound auto fluorescence at 535 nm (green) in HepG2 cell free culture (AID 720686). Also: potency is read from the fitted curve at half-maximal effect.
Assay [15] is described as follows: qHTS assay to test for compound auto fluorescence at 460 nm (blue) in HepG2 cells (AID 720687). Also: potency is read from the fitted curve at half-maximal effect. In outline: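 Cells (2,000/well in MEM with 10% FBS) attached overnight at 37 C, then were exposed to compound or DMSO for 1 hr at 37 C, 5% CO2. Fluorescence read at Ex/Em 405/460 nm, expressed as triamterene-equivalent signal.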
Assay [16] is described as follows: qHTS assay for small molecules that induce genotoxicity in human embryonic kidney cells expressing luciferase-tagged ATAD5 - cell viability (AID 651634; calls by dose curve; also: nearly all actives have a fitted effect of over 25% in size; also: potency is read from the fitted curve at half-maximal effect). In outline: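 15.5 hr compound or vehicle exposure of HEK293T cells expressing luciferase-tagged ATAD5 at 37C; live-cell protease activity is read by fluorescence after 30 min of CellTiter-Fluor.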
Assay [17] in a line: qHTS assay to test for compound auto fluorescence at 535 nm (green) in HEK293 cells (AID 720680).
The target in assay [18] is Glucocorticoid receptor (Homo sapiens) (UniProt P04150). The assay can be described thus: qHTS assay to identify small molecule antagonists of the glucocorticoid receptor (GR) signaling pathway (AID 720692; active = well fitted inhibition curve with a large enough effect in the signal ratio in the repeat runs, not every such curve was filed as active; the % refers to the signal ratio; also: potency is read from the fitted curve at half-maximal effect). In outline:
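Tox21 10K library screened in concentration-response for blockade of dexamethasone (5 nM final)-induced GRE-bla reporter activity in HeLa cells; 18 h treatment, fluorescence read.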

A short description of assay [19]: qHTS assay to test for compound auto fluorescence at 590 nm (red) in HEK293 cell free culture (AID 720683). Summed up:
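Tox21 10K library compounds were pinned into cell-free DMEM with 10% FBS and fluorescence was read at excitation 540 nm. Activity is expressed as Rose Bengal sodium equivalency.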

The target of assay [20] is Glucocorticoid receptor (Homo sapiens) (UniProt P04150). The experiment in a line: qHTS assay to identify small molecule agonists of the glucocorticoid receptor (GR) signaling pathway (AID 720691; active = well fitted activation curve with a large enough effect in the signal ratio in the repeat runs, not every such curve was filed as active; the % refers to the signal ratio). Conditions: GR-bla HeLa, beta-lactamase reporter ratio, 18 h; activation: at 62.4 µM (top of the series). In outline:
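Measures GR pathway activation through a GRE-beta-lactamase reporter stably integrated in HeLa cells, with 18 h compound treatment at 37 C and fluorescence detection using a FRET substrate.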

Values joined by “and” are separate entries in the source; they are usually repeats but may differ in a detail not shown here. Identical values can stand only once. Unmarked numbers belong to inactive results. Records with an inconclusive call do not appear. Active and inactive are the calls of the source. Unless noted, calls follow the shape of the dose curve; as a rule, active = well fitted curve in the direction sought with a large enough effect in the repeat runs; inconclusive = weak or mixed curves; inactive = no such curve, though single readings can be large; an effect the other way counts as inactive or inconclusive.
% is scaled to controls: 0 for no effect and ±100 for the full control effect; tags tell the direction and shape of the fitted curve or compound fluorescence and quenching.

Chain of Glucocorticoid receptor (Homo sapiens) (P04150 whole entry, looked up): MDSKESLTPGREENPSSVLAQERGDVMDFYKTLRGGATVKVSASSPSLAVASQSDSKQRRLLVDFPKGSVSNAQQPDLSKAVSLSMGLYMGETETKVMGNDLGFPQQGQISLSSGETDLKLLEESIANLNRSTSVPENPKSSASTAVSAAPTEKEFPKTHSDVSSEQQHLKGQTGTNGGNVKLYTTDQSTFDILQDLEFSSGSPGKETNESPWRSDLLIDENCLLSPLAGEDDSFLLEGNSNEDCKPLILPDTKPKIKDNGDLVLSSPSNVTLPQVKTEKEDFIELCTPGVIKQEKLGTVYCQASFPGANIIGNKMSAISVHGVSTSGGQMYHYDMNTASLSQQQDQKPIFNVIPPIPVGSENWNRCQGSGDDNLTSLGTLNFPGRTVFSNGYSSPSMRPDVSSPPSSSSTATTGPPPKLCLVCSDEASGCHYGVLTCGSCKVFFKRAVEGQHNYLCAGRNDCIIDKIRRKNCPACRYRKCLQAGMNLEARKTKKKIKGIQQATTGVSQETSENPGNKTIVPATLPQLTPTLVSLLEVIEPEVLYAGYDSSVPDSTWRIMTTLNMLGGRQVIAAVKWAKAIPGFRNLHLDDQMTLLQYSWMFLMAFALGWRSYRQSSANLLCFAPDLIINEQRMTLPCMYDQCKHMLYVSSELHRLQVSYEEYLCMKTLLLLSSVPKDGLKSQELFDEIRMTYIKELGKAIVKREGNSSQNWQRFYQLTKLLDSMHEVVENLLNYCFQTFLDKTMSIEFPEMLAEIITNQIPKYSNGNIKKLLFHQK

On to `Nc1ccc2cc3ccc(N)cc3nc2c1`, for which the Potency in [1] was 3.35 µM (active) and 3.06 µM (active); in assay [5] it was 2.66 µM (active) and 1.22 µM (active); in assay [7], 12.6 µM (active); in assay [8], 12.6 µM [fluorescent] (active); in assay [10] it was 11.2 µM (active); in assay [11] it was 11.2 µM [fluorescent] (active). For the same compound, the Potency is 11.2 µM [fluorescent] (active) in assay [13]; 11.2 µM [fluorescent] (active) and 7.08 µM [fluorescent] (active) in assay [14]; 12.6 µM [fluorescent] (active) in [15]. Moreover, the Potency result in assay [2], in [3], in [4], in [6], in [9] and in [12] was “inactive” each time.

For `CC1(C)C(=O)N(Br)C(=O)N1Br`, the Potency result in assay [1], in assay [2], in assay [3], in assay [16], in [4] and in [5] was “inactive” each time. For the same compound, the Potency result in [6], in [7], in [8], in assay [9], in assay [17] and in assay [10] was “inactive” in each case. Also, the Potency entry in assay [11], in assay [12], in [13], in assay [14], in assay [15] and in [18] was “inactive” throughout.

Consider `CC(C)N=C(N)/N=C(\N)Nc1ccc(Cl)cc1`, for which the Potency entry in assay [1], in assay [2], in assay [3], in assay [16], in [4] and in assay [5] was “inactive” in each case. Further, the Potency result in assay [20] and in [18] was “inactive” each time. The fluorescence, relative to Rose Bengal in assay [6] was 0.432% [at 18.6 µM]. The fluorescence, % of triamterene in assay [8] was -0.225% [at 18.6 µM]. In addition, the fluorescence, % of fluorescent control was -0.126% [at 18.6 µM] in assay [9]; -0.0312% [at 18.6 µM] in [10]; -0.0425% [at 18.6 µM] in assay [19]; -0.111% [at 18.6 µM] in assay [13]; 0.176% [at 18.6 µM] in assay [15]. For the same compound, the fluorescence, % of fluorescein in [17] was -0.0268% [at 18.6 µM]. The activity change in assay [11] is -0.0305% [at 18.6 µM, stronger effect = higher value]. In addition, the fluorescence, % of fluorescein control in assay [14] was 0.0037% [at 18.6 µM].

Consider `CC(=O)Oc1ccc(C2(c3ccc(OC(C)=O)cc3)C(=O)Nc3ccccc32)cc1`, for which the Potency in assay [1] was 211 nM (active) and 237 nM (active); in assay [3], 150 nM (active) and 266 nM (active); in assay [18] it was 16.9 µM (active) and 26.8 µM (active). Also, the Potency entry in assay [2], in assay [16], in assay [6], in assay [8], in assay [9] and in assay [17] was “inactive” throughout. Moreover, the Potency result in assay [10], in assay [11], in [19], in assay [12], in assay [13] and in assay [14] was “inactive” throughout. Further, the Potency result in assay [15] was “inactive”.

In the case of `O=C1c2c(O)ccc([N+](=O)[O-])c2C(=O)c2c([N+](=O)[O-])ccc(O)c21`, the Potency result in assay [2], in assay [6], in assay [7], in assay [8], in [9] and in assay [17] was “inactive” in each case. The Potency result in [10], in [11], in assay [19], in assay [12], in assay [13] and in assay [14] was “inactive” in each case. Moreover, the Potency entry in assay [15] is “inactive”. For the same compound, the Potency was 8.56 µM (active) in [3], 9.6 µM (active) in assay [16], 30.4 µM (active) in [4] and 54 nM (active) in assay [5].

For the compound `CCOC(=O)COc1ccc(C)cc1`, the Potency entry in assay [1], in assay [2], in assay [3], in [16], in assay [4] and in assay [5] was “inactive” in each case. In addition, the Potency result in assay [6], in [7], in assay [8], in assay [9], in assay [17] and in assay [10] was “inactive” in each case. The Potency entry in assay [11], in [19], in [12], in assay [13], in assay [14] and in assay [15] was “inactive” in each case.
